# Reference: PubChem BioAssay AID2540 (Sanford-Burnham Center for Chemical Genomics, 2010)
# In all, about 330,000 compounds went through this assay and about 4,100 (1.2%) were called active. The sample holds actives, similar compounds and a random draw of the others, so the mix is not that of the screen. No stated cut-off is given here; in the data, active means inhibition above about 50%; inactive means the rest.
# Target: Sentrin-specific protease 8 (Homo sapiens) (UniProt Q96LD8)
# Assay: SENP8 protease inhibitors, primary screen, biochemical, luminescence (AID 2540)
# Details: purified SENP8, Z-RLRGG-aminoluciferin cleavage, at 10 µM, stronger effect = higher value
# Sentrin-specific protease 8 (Homo sapiens), sequence (Q96LD8 whole entry, looked up): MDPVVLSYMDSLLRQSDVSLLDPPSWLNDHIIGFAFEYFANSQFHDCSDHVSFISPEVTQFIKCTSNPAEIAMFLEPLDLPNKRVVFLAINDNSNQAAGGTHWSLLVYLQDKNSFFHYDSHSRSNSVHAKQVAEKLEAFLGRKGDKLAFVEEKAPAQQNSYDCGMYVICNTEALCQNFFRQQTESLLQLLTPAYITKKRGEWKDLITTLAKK
row,Structure (SMILES),inhibition
1,CC(C)[C@@H]1NC(=O)c2cc([N+](=O)[O-])cc(I)c2NCCC[C@@H](C(=O)NC(CC(=O)O)C(N)=O)NC(=O)[C@H](CO)NC1=O (some centres undefined),3.05% (inactive)
2,O=C(NCc1cccnc1)c1cccc(-c2cc3ccccc3oc2=O)c1,-8.55% (inactive)
3,COC(=O)c1c(NC(=O)c2ccccc2F)sc2c1C(C(=O)OC)CC2 (centres undefined),-3.54% (inactive)
4,CC(=O)Nc1cccc(-c2csc(Nc3cccc(C)n3)n2)c1,90.4% (active)
5,S=c1[nH]nc(-c2cc(-c3ccccc3)n[nH]2)n1/N=C/c1c2ccccc2cc2ccccc12,-9.93% (inactive)
6,Cc1c(CCO)c(=O)[nH]n1C(=O)c1c(F)cccc1F,13.4% (inactive)
7,C[C@@H]1CC[C@]2(O[C@@H](CCO)C[C@H](O)[C@H]2O)O1,1.7% (inactive)
8,CC1CN(S(=O)(=O)c2ccc(C(=O)Nc3sccc3C(N)=O)cc2)CC(C)O1 (centres undefined),-3.19% (inactive)
9,CN(CCOc1ccccc1)Cc1nc2cc(Cl)ccc2c(=O)[nH]1,0.32% (inactive)
10,c1ccc2sc(NN=C3CCCC3)nc2c1,72% (active)
11,Cc1ccc(C)c(NC(=O)NNC(=O)c2ccc3ccccc3c2O)c1,-2.4% (inactive)
12,O=[N+]([O-])c1c(NCCO)cc(Sc2nc3ccccc3s2)c2nonc12,85% (active)
13,O=C(Nc1cccc([N+](=O)[O-])c1)c1ccc2c(c1)OCO2,59.1% (active)
14,O=C(Nc1ccccc1)Nc1ccccc1C(=O)NCc1ccco1,65.9% (active)
15,O=C(Nc1ccc(Cl)cn1)c1ccc2c(c1)OCCO2,75.8% (active)
16,COC(=O)c1ccc(NCC(=O)c2ccccc2)cc1,92.3% (active)
17,O=C(CCN1C(=O)c2ccccc2C1=O)NNC(=O)c1ccc(Cl)cc1Cl,-11.3% (inactive)
18,CS(=O)(=O)n1nc(-c2ccco2)nc1N,0.284% (inactive)
19,COC(=O)c1ccc(C)c(NC(=O)C2CC(=O)N(C3CCCC(C)C3C)C2)c1 (centres undefined),-6.55% (inactive)
20,CCOC(=O)c1cccnc1NC(=O)c1ccncc1,-5.42% (inactive)
21,CCC(C)NC(=O)/C=C/c1ccc(S(=O)(=O)NCc2ccco2)cc1 (centres undefined),-7.51% (inactive)
22,Cc1cc(N/C=C\C(=O)c2ccc(Cl)c(Cl)c2)no1,-16.9% (inactive)
23,COc1ccc(-c2ccc(OC(=O)NC3CCS(=O)(=O)C3)cc2)cc1 (centres undefined),-13.5% (inactive)
24,CCOc1ccc(S(=O)(=O)N/N=C(\C)c2ccc(Cl)c(Cl)c2Cl)cc1,1.79% (inactive)

row,Structure (SMILES),inhibition
1,CCN1CCCC1CNC(=O)Cn1cnc2ccc(S(=O)(=O)N3CCC(C)CC3)cc2c1=O (centres undefined),3.55% (inactive)
2,O=C(CCCCCn1c(=S)[nH]c2ccsc2c1=O)NC1CCCCC1,0.315% (inactive)
3,O=C(OC1CCOC1=O)c1cccc(S(=O)(=O)Nc2ccc(F)cc2)c1 (centres undefined),2.88% (inactive)
4,Cc1cccc(NS(=O)(=O)c2cccc(C(=O)NNC(=O)c3ccccc3O)c2)c1,50.1% (active)
5,CC(C)CCNC(=O)c1ccc2c(Cl)c3c(nc2c1)CCC3,81.1% (active)
6,C=CCOc1ccc(/C=C2\SC(=S)N(CCC(=O)O)C2=O)cc1,97.6% (active)
7,O=C(NCCCN1CCOCC1)c1cnn2c(-c3ccccc3)cc(-c3ccccc3)nc12,-0.117% (inactive)
8,O=C(O)c1ccc(OCC2CCCO2)cc1 (centres undefined),-8.8% (inactive)
9,Cc1ccc2c(c1)NCC(C(=O)NC1CCC(C)CC1)O2 (centres undefined),-10.8% (inactive)
10,CCOC(=O)N1CCN(c2c(NCCN3CCN(c4ccccc4F)CC3)c(=O)c2=O)CC1,-9.98% (inactive)
11,CCCCCc1ccc(-c2ccc(OCC)cc2)nc1,-5.58% (inactive)
12,Brc1ccc(-c2noc(-c3ccccc3)n2)o1,73% (active)
13,CC(C)n1c(COc2ccccc2)nc2ccccc21,-6.45% (inactive)
14,Fc1ccccc1-c1cc2cc3c(cc2cn1)OCO3,70.8% (active)
15,CCOC(=O)C1=C(NC(=S)NC(=O)c2ccccc2)c2ccccc2CC1(C)C,-5.5% (inactive)
16,CC1=C2C(=O)OC(c3ccoc3)C2(C)CCC1 (centres undefined),-1.03% (inactive)
17,CC(OC(=O)c1ccc(NS(=O)(=O)c2ccc3[nH]c(=O)[nH]c3c2)cc1)C(=O)Nc1cccc(Cl)c1Cl (centres undefined),-9.53% (inactive)
18,N=c1oc2ccccc2cc1C(=O)NCc1ccccc1,-17.9% (inactive)
19,COc1ccc(F)cc1C(=O)C1CCCN(C(=O)CCc2ccccn2)C1 (centres undefined),29.7% (inactive)
20,CCC1(CC)NC(=O)N(Cc2nc3ccccc3s2)C1=O,-5% (inactive)
21,CNS(=O)(=O)c1cccc(C(=O)OCC(=O)N2c3ccccc3NC(=O)C2(C)C)c1,-16.6% (inactive)
22,O=C(Nc1ccn(Cc2ccccc2F)n1)c1ccc(COc2ccc(Cl)cc2Cl)o1,8.53% (inactive)
23,CCCOc1ccc(CNC(=O)C2CCN(c3nn4c(=O)cc(C)nc4s3)CC2)cc1,7.56% (inactive)
24,COc1ccc(C(=O)OCC(=O)c2ccc(Cl)s2)c(OC)c1OC,-5.24% (inactive)

row,Structure (SMILES),inhibition
1,O=C(CCC(=O)c1cccs1)Nc1nc2ccccc2s1,-9.74% (inactive)
2,CCc1ccc2oc(-c3ccc(N)cc3)nc2c1,89.6% (active)
3,CN(C(=O)CSc1nncc2ccccc12)C1CCCCC1,-9.8% (inactive)
4,CC(C)(C)NC(=O)CN(Cc1cccs1)C(=O)CNS(=O)(=O)c1ccccc1,2.68% (inactive)
5,CCCc1cc(=O)[nH]c(SCc2ccc(C#N)cc2)n1,0.541% (inactive)
6,Cc1ccc(-n2cc3ccc([N+](=O)[O-])cc3n2)cc1,68.6% (active)
7,COc1ccccc1CCNC(=O)C1CCN(C(=O)/C=C/c2ccccc2)CC1,-12.7% (inactive)
8,Cc1c(Cl)cccc1NC(=O)NCc1ccc(C)n1C,-0.511% (inactive)
9,Cc1[nH]n(-c2ccccc2)c(=O)c1N=Nc1ccccc1C(=O)N1CCCCC1,-1.4% (inactive)
10,O=[N+]([O-])c1ccc2oc(-c3cccc(O)c3)nc2c1,84.7% (active)
11,CCOc1ccc(C(=O)Nc2cccc(SC)c2)cc1,82.4% (active)
12,COc1ccc(CNC(=O)COC(=O)c2c(C)nn(-c3ccccc3)c2C)cc1OC,-2.1% (inactive)
13,COc1ccc(CN2CCN(C(=O)c3cc(C4CC4)nn3-c3ccccc3)CC2)cc1F,-8.29% (inactive)
14,Cc1csc(SCC(=O)Nc2sccc2C#N)n1,92.7% (active)
15,CCC(CO)Oc1cc(NCc2ccccc2)c2ncn(C3CCCC3)c2c1 (centres undefined),-0.274% (inactive)
16,CC(=O)c1ccc(OCCCC(=O)Nc2ccc(C)c(S(=O)(=O)N3CCOCC3)c2)cc1,8.63% (inactive)
17,N#C/C(=C\c1cccnc1)C(=O)Nc1ccc(SC(F)F)cc1,7.81% (inactive)
18,CCOc1ccccc1C1CC(c2ccc(Cl)cc2)Nc2nc(N)nn21 (centres undefined),0.924% (inactive)
19,CC(C)(C)c1cc(NC(=O)NN2CCOCC2)nn1-c1c(Cl)cc(Cl)cc1Cl,1.46% (inactive)
20,S=c1[nH]nc(-c2cc(-c3ccsc3)n[nH]2)n1-c1ccccc1,2.29% (inactive)
21,CN1C(=O)CC(c2ccccc2)C1=O (centres undefined),1.07% (inactive)
22,Cc1ccsc1C(=O)NC1CCCCC1C (centres undefined),-2.42% (inactive)
23,N#CC1=C(N)C(C#N)(C#N)[C@H](c2ccsc2)[C@H]2COCC=C12,-3.51% (inactive)
24,COc1cc(/C=N/N=C(\N)c2nonc2N)cc(OC)c1OC,-1.1% (inactive)

row,Structure (SMILES),inhibition
1,CCOc1ccccc1NC(=O)Cn1nnc(C(=O)NCc2cccs2)c1N,19.3% (inactive)
2,Cc1ccc(NC(=O)c2ccc(S(=O)(=O)NCC3CCCO3)cc2)cc1C (centres undefined),9.11% (inactive)
3,O=C(O)c1c(NC(=O)N2CCCC2)sc2c1CCCC2,-9.81% (inactive)
4,COc1ccccc1NC(=O)COC(=O)CNC(=O)C1CCCCC1,8.04% (inactive)
5,CCCCOc1ccc(-c2nnc(-c3ccco3)o2)cc1,64.8% (active)
6,CC(C)c1c(C(=O)N/N=C/c2ccc(-c3ccccc3)cc2)nnn1-c1nonc1N,9.04% (inactive)
7,CCOc1ccccc1N1C(=O)CC(Sc2nccc(C)n2)C1=O (centres undefined),1.56% (inactive)
8,CCN(C(=O)COC(=O)CCC(=O)c1cccs1)C1CCCCC1,-2.61% (inactive)
9,Cc1ccsc1C(=O)OCC(=O)c1cc(C)n(CC2CCCO2)c1C (centres undefined),91.1% (active)
10,CC1=NN(C(N)=S)C(=O)C1N=Nc1cc(Cl)ccc1Cl (centres undefined),70.4% (active)
11,CCOC(=O)C1CCN(S(=O)(=O)c2ccc3c(c2)N(C(C)=O)CCO3)CC1,-1.03% (inactive)
12,CN1CCN(c2ncc3c(n2)CC(c2ccccc2F)CC3=O)CC1 (centres undefined),-5.2% (inactive)
13,C/C(=N\NC(=O)CNC(=O)C(c1ccccc1)c1ccccc1)c1ccc(C)cc1,-7.34% (inactive)
14,O=C(Nc1nnc(S(=O)(=O)N2CCOCC2)s1)c1cccc(Br)c1,6.23% (inactive)
15,Brc1ccc(-c2nnc(-c3ccccc3)o2)o1,35.5% (inactive)
16,CCCCN(C(=O)CCNC(=O)NC12CC3CC(CC(C3)C1)C2)c1c(N)n(CCCC)c(=O)[nH]c1=O,-4.31% (inactive)
17,CCOc1ccc(N/C=C/C(=O)c2cc(OC)c(OC)c(OC)c2)cc1,-9.53% (inactive)
18,CC(=O)c1ccc(S(=O)(=O)NC2CC(=O)N(c3ccc4c(c3)OCCO4)C2)cc1 (centres undefined),-4.2% (inactive)
19,COc1cccc(Nc2nc(N)c([N+](=O)[O-])c(NCc3ccco3)n2)c1,-2.27% (inactive)
20,CCOc1ccc(C(O)Cn2c(=N)n(CCN3CCCCC3)c3ccccc32)cc1 (centres undefined),4.64% (inactive)
21,O=C(Nc1ccc(NC(=O)c2ccc3c(c2)OCO3)cc1)c1cccc(Cl)c1,-4.6% (inactive)
22,O=C(COC(=O)c1cnccn1)Nc1cccc2ccccc12,1.04% (inactive)
